Bioassay records deposited in PubChem by Broad Institute.
The full list was thinned out, with hits kept by preference.
BL2 CD40 inh: inhibitors of CD40-induced NF-kB signaling, primary screen, BL2 cells, luciferase reporter, single point. AID 1053188, 2014. inhibition, % at 10 µM. hit rate 0.94% among 83,000. CD40L-induced, 4 h;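 active = mean inhibition of at least 50% with a set share of replicates also reaching that level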;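 also: 0% = neutral control wells and 100% = IKK inhibitor VII at 50 µM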
The depositor's hits bear a star; ! = not active in a repeat; [ ] = dose if it differs, or a comment.

What do the screens show for `COc1ccc2c3c(n(C)c2c1)[C@H](CO)N(C(=O)Nc1ccc(F)cc1)CC31CN(C(=O)Cc2ccncc2)C1`?
BL2 CD40 inh: 12[25 µM]

Results for CC(C)NC(=O)N1[C@H](C#N)[C@@H](c2ccc(C#CC3CCCC3)cc2)[C@H]1CO ?
BL2 CD40 inh: -2

Results for N#Cc1cccc(-c2ccc([C@@H]3[C@@H]4CN(S(=O)(=O)c5ccc(-c6ccccc6)cc5)C[C@H]3N4)cc2)c1 ?
BL2 CD40 inh: 61*

What do the screens show for `CCc1nc2ccccc2n1Cc1ccc(OC)c(OC)c1`?
BL2 CD40 inh: 5

Results for COc1cccc(-c2cccc(-c3nc(C(=O)NCC(F)(F)F)cc4c3[C@@H](CCO)N([S@](=O)C(C)(C)C)C4)c2)c1 ?
BL2 CD40 inh: 5

What do the screens show for `CC1(C)CC(NS(=O)(=O)c2cccc3ccccc23)CC(C)(C)N1`?
BL2 CD40 inh: 6

What do the screens show for `COc1ccc2c3c([nH]c2c1)[C@H](CO)N(C(=O)Nc1ccc(F)cc1)CC31CN(Cc2cc(F)ccc2F)C1`?
BL2 CD40 inh: 56*[25 µM]

How did C[C@@H]1CN([C@H](C)CO)C(=O)c2c(c3ccccc3n2C)-c2ccccc2CO[C@@H]1CN(C)S(=O)(=O)c1cccc(F)c1 do in these assays?
BL2 CD40 inh: -8

Results for O=C(c1ccccn1)N1C[C@H]2[C@@H](c3ccccc31)[C@@H](CO)N2C(=O)C1CC1 ?
BL2 CD40 inh: 0

What do the screens show for `Cc1ccc(CC(=O)Nc2ncc([N+](=O)[O-])s2)cc1`?
BL2 CD40 inh: -47

How did CC(=O)NCCc1ccc(C(=O)COC(=O)C2CCCCC2)cc1 do in these assays?
BL2 CD40 inh: 54*

Results for N#Cc1cccc(-c2ccc(C3[C@@H]4CN(S(=O)(=O)c5ccccc5F)C[C@H]3N4)cc2)c1 (some centres undefined) ?
BL2 CD40 inh: 2

What do the screens show for `C[C@@H]1CN([C@H](C)CO)C(=O)c2c(c3ccccc3n2C)-c2ccccc2CO[C@@H]1CN(C)C(=O)Nc1cccc(C(F)(F)F)c1`?
BL2 CD40 inh: 20[25 µM]

What do the screens show for `Cc1noc(C)c1S(=O)(=O)Nc1ccc2c(c1)CC(=O)N([C@H](C)CO)C[C@@H](C)[C@H](CN(C)C(=O)Nc1cccc3ccccc13)O2`?
BL2 CD40 inh: -11[25 µM]

What do the screens show for `COCc1cc(CN2CCCC2)c(O)c2ncccc12`?
BL2 CD40 inh: 10

What do the screens show for `O=C(NCCCn1ccnc1)c1ccc2nccnc2c1`?
BL2 CD40 inh: 13

How did CCOc1ccccc1C=NN1CCCCCC1 do in these assays?
BL2 CD40 inh: 7

What do the screens show for `CC(C)NC(=O)N1CC[C@@H]2[C@H]1c1cc(Br)ccc1N(C)[C@@H]2CO`?
BL2 CD40 inh: -2[25 µM]

How did CO[C@H]1CN(C)C(=O)c2ccc(NC(=O)C3CCCCC3)cc2OC[C@@H](C)N(C)C[C@H]1C do in these assays?
BL2 CD40 inh: 13

Results for CO[C@@H]1CN(C)C(=O)c2cc(NC(=O)Nc3ccccc3Cl)ccc2OC[C@@H](C)N(S(=O)(=O)CC(F)(F)F)C[C@H]1C ?
BL2 CD40 inh: 6[25 µM]

What do the screens show for `CC(C)c1ccc(NC(=O)Nc2nc(C(N)COCc3ccccc3)cs2)cc1` (centres undefined)?
BL2 CD40 inh: 57*

How did C[C@H]1CN([C@@H](C)CO)C(=O)c2ccccc2-c2ccccc2CO[C@H]1CN(C)Cc1cccc(O)c1 do in these assays?
BL2 CD40 inh: 0

How did Cc1cc(NC(c2cccnc2)c2ccc3cccnc3c2O)no1 (centres undefined) do in these assays?
BL2 CD40 inh: -52

How did CN(C)CC(=O)N1CC2(C1)[C@@H](c1ccccc1)[C@@H](CO)N2Cc1cc(F)ccc1F do in these assays?
BL2 CD40 inh: -10[25 µM]

How did c1ccc2sc(N3CCOCC3)nc2c1 do in these assays?
BL2 CD40 inh: -29

What do the screens show for `C[C@@H]1CN([C@H](C)CO)C(=O)c2cccc(NS(=O)(=O)c3ccc(Cl)cc3)c2O[C@@H]1CN(C)Cc1ccc(C(=O)Nc2ccccc2N)cc1`?
BL2 CD40 inh: active[25 µM]

What do the screens show for `COc1ccccc1NC(=O)N(C)C[C@@H]1OCc2ccccc2-c2c(n(C)c3ccccc23)C(=O)N([C@@H](C)CO)C[C@@H]1C`?
BL2 CD40 inh: -3

Results for O=C(c1ccc([N+](=O)[O-])o1)N1CCN(c2nc3c(Cl)cccc3s2)CC1 ?
BL2 CD40 inh: 14

Results for CC(C)[C@H](C)NC(=O)N(C)C[C@@H]1OCc2ccccc2-c2ccccc2C(=O)N([C@@H](C)CO)C[C@H]1C ?
BL2 CD40 inh: -7

What do the screens show for `O=C(COC(=O)c1ccccc1[N+](=O)[O-])Nc1cccnc1Cl`?
BL2 CD40 inh: -35

How did COc1ccc(CN(C)C[C@@H]2Oc3c(NC(=O)c4cnccn4)cccc3C(=O)N([C@@H](C)CO)C[C@H]2C)cc1 do in these assays?
BL2 CD40 inh: -24[25 µM]

Results for Cc1cc(C(=O)COC(=O)c2ccc3c(c2)OCO3)c(C)n1Cc1cccs1 ?
BL2 CD40 inh: -50

What do the screens show for `Cc1noc(C)c1S(=O)(=O)Nc1ccc2c(c1)CC(=O)N([C@H](C)CO)C[C@H](C)[C@@H](CN(C)Cc1ccc(Oc3ccccc3)cc1)O2`?
BL2 CD40 inh: 33[25 µM]

How did CCOC(=O)C1CCN(C(=O)c2cccs2)CC1 do in these assays?
BL2 CD40 inh: 9

How did CCCN1C[C@H](C)[C@@H](OC)CN(C)C(=O)c2cc(NC(=O)NC3CCCC3)ccc2OC[C@@H]1C do in these assays?
BL2 CD40 inh: 2

What do the screens show for `C[C@@H](NC(=O)C[C@@H]1CC[C@H]2[C@@H](COC[C@H](O)CN2Cc2ccc(C(F)(F)F)cc2)O1)c1ccccc1`?
BL2 CD40 inh: 18[25 µM]

How did COC(=O)/C=C/S(=O)(=O)c1ccc(NC(C)=O)cc1 do in these assays?
BL2 CD40 inh: 106*

What do the screens show for `O=C(c1ccc(F)cc1)N1C[C@@H]2N[C@H](C1)C2c1ccc(/C=C/c2ccccc2)cc1` (some centres undefined)?
BL2 CD40 inh: 50*![25 µM]

How did CCN(CC)c1ccc(C(=O)O)cc1 do in these assays?
BL2 CD40 inh: -2

Results for CNC[C@@H]1OCCCC[C@@H](C)Oc2ccc(NS(=O)(=O)c3ccc(C)cc3)cc2C(=O)N([C@H](C)CO)C[C@@H]1C ?
BL2 CD40 inh: 14

What do the screens show for `CC(C)c1cn(CC[C@H]2CC[C@@H](NC(=O)C3CCCCC3)[C@H](CO)O2)nn1`?
BL2 CD40 inh: -2

What do the screens show for `COc1cccc(NC(=O)N2CC(=O)N3[C@H](CO)[C@H](c4ccc(C5=CCCCC5)cc4)[C@@H]3C2)c1`?
BL2 CD40 inh: 9[25 µM]

How did COC(=O)c1ccc2c(=O)[nH]c(COC(=O)c3c(-c4ccccc4)noc3C)nc2c1 do in these assays?
BL2 CD40 inh: 29*

How did N#C[C@H]1[C@H](c2ccccc2C2=CCCCC2)[C@H](CO)N1S(=O)(=O)c1cccc(F)c1 do in these assays?
BL2 CD40 inh: 15

What do the screens show for `N#C[C@H]1[C@@H](c2ccccc2-c2cccc(F)c2)[C@@H](CO)N1C(=O)c1cccnc1`?
BL2 CD40 inh: -3[25 µM]

How did CCNC(=O)c1cc2c(c(-c3cccc(-c4cc5ccccc5o4)c3)n1)[C@@H](CCO)N(C(=O)NC(C)C)C2 do in these assays?
BL2 CD40 inh: -23

What do the screens show for `CC1CNCCN1S(=O)(=O)c1cccc2cnccc12` (centres undefined)?
BL2 CD40 inh: 32*

What do the screens show for `Cc1cc(C(=O)COC(=O)c2cccn2C)c(C)n1Cc1ccco1`?
BL2 CD40 inh: 57*

Results for CO[C@@H](CN(C)Cc1ccc2c(c1)OCO2)[C@@H](C)CN(C(=O)Nc1ccc(F)cc1)[C@H](C)CO ?
BL2 CD40 inh: -1[25 µM]

Results for COc1ccc(S(=O)(=O)NCC(=O)N(CC(=O)NC(C)(C)C)Cc2cccs2)cc1 ?
BL2 CD40 inh: 6

What do the screens show for `CO[C@@H]1CN(C)C(=O)c2cc(NC(=O)c3cc(C)on3)ccc2OC[C@@H](C)N(C(=O)C2CC2)C[C@@H]1C`?
BL2 CD40 inh: -8

Results for C[C@@H]1CN([C@@H](C)CO)C(=O)c2ccccc2-c2ccccc2CO[C@H]1CN(C)C(=O)Nc1ccc(F)cc1 ?
BL2 CD40 inh: -11

What do the screens show for `O=C(CNC(=O)c1ccc(Br)cc1)N/N=C/c1ccc[nH]1`?
BL2 CD40 inh: 6

How did COc1ccc(-c2cc(C(=O)N3CCCC3)no2)cc1OC do in these assays?
BL2 CD40 inh: -80
